Data published in PubChem BioAssay (NCI).
The panel holds about 79,000 compounds, 15% with a hit somewhere; the sample as a whole holds those more often. Calls of active or inactive are those of the source. Cut-off read from the data, not from the text of the source: active = growth inhibition above about 70%; inactive = the rest.

Tests used:
[1] = NCI Yeast Anticancer Drug Screen. Data for the rad50 strain (AID 155);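 note: 0% = growth of vehicle-only cultures of the same strain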; conditions: S. cerevisiae rad50 strain growth inhibition; at 50.0 µM; active compounds read high
Outline: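 DNA repair mutant yeast, compound exposure, growth read-out; inhibition is taken relative to vehicle.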

[2] = NCI Yeast Anticancer Drug Screen. Data for the mec2-1 strain (AID 157); conditions: S. cerevisiae mec2-1 strain, at 50.0 µM, active compounds read high
Outline: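 Readout is yeast growth inhibition, normalised to vehicle-treated controls, in the mec2-1 strain exposed to compound.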

[3] = NCI Yeast Anticancer Drug Screen. Data for the sgs1 mgt1 strain (AID 161);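 note: 0% = growth of cultures given vehicle only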; conditions: S. cerevisiae sgs1 mgt1 strain, at 50.0 µM, active compounds read high
Outline: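 Percent growth inhibition was derived by comparing compound-exposed mutant yeast with vehicle-exposed cultures. The strain carries alterations in DNA damage repair.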

[4] = NCI Yeast Anticancer Drug Screen. Data for the cln2 rad14 strain (AID 165);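 note: 0% = growth equal to vehicle treated cultures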; conditions: S. cerevisiae cln2 rad14 strain, at 50.0 µM, active compounds read high
Outline: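 Relative to vehicle controls, growth inhibition of compound-treated cln2 rad14 yeast was recorded.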

[5] = NCI Yeast Anticancer Drug Screen. Data for the bub3 strain (AID 167); conditions: S. cerevisiae bub3 mutant strain, at 50.0 µM, active compounds read high
Outline: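 In this screen, a yeast mutant lacking normal mitotic checkpoint function is challenged with compound. Relative growth versus vehicle gives the inhibition value.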

[6] = NCI Yeast Anticancer Drug Screen. Data for the mlh1 rad18 strain (AID 175); conditions: S. cerevisiae mlh1 rad18 strain growth inhibition; at 50.0 µM; active compounds read high
Outline: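 Test agents were incubated with a yeast strain of defined genotype (DNA damage repair defect). Inhibition of growth was derived by comparison with vehicle-exposed cultures.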

Measured: growth inhibition

CC1=CP(=O)(OC(C)C)CC(C)=C1Cl (stereo not drawn)
inactive: [1] 33.7% | [2] -6.9% | [3] -11.4% | [4] -9.55% | [5] -25.8% | [6] 20.8%

COP(=O)(OC)C1(c2ccccc2)C2C3CCC(C3)C21 (stereo not drawn)
inactive: [1] 1.75% | [2] 21.7% | [3] 2.65% | [4] -7% | [5] 14.8% | [6] 17.8%

C1CCC(N([P-]P([P-]N(C2CCCCC2)C2CCCCC2)N(C2CCCCC2)C2CCCCC2)C2CCCCC2)CC1.[C-]#[O+].[C-]#[O+].[C-]#[O+].[C-]#[O+].[C-]#[O+].[C-]#[O+].[Fe].[Fe] (stereo not drawn)
inactive: [1] -20.7% | [2] -28.1% | [3] -23.2% | [4] -8.1% | [5] 2.2% | [6] -24.4%

CNC(=O)O/N=C(\CN=[N+]=[N-])C(C)(C)C
inactive: [1] 4.6% | [2] 3.55% | [3] -1.4% | [4] 0% | [5] -19.6% | [6] -20.5%

COc1ccc(CCF)cc1
inactive: [1] -4.95% | [2] 4% | [3] -0.7% | [4] -9.85% | [5] 4.4% | [6] -3.85%

CCN(CC)c1ccc([P+](=O)O)cc1
inactive: [1] 6.45% | [2] -9.45% | [3] -9.4% | [4] -27.6% | [5] -7.4% | [6] -8.4%

Cc1c([As](=O)(O)O)ccc2nc3c(C)c([As](=O)(O)O)ccc3nc12
inactive: [1] 24.5% | [2] 1.25% | [3] 15.4% | [4] 9.25% | [5] 2.4% | [6] 21.6%

[N-]=[N+]=[N-]
inactive: [1] 6.75% | [2] 5.75% | [3] 15% | [4] -3.05% | [5] 18% | [6] -13.7%

c1ccc2c(c1)SCCC2NC1=NCCO1 (stereo not drawn)
inactive: [1] -15.2% | [2] -13.6% | [3] -9% | [4] 9.45% | [5] 8.7% | [6] -36.3%

CC(C)(C)C(=O)CP(=O)(O)O (tested in a mixture with another compound)
inactive: [1] 24.1% | [2] -4.45% | [3] 1.5% | [4] 14.7% | [5] 10.2% | [6] 15.3%

N#CCc1ccc(CC#N)cc1
inactive: [1] 14.1% | [2] -10.6% | [3] -2.8% | [4] 16.6% | [5] -5.1% | [6] 1.45%

C[N+]1(C)C2CCC1CC(O)C2 (stereo not drawn)
inactive: [1] 5.45% | [2] -9.85% | [3] 3.55% | [4] 23.1% | [5] -6.35% | [6] 3.6%

COP1(=S)OCC2CCC[C@@H]2O1 (stereo partly drawn)
inactive: [1] -19.5% | [2] -26.4% | [3] -33% | [4] 3.2% | [5] -21.9% | [6] -32.1%

COc1ccc2[nH]c3c(c2c1)CCNC3C (stereo not drawn)
inactive: [1] 2.3% | [2] -12.6% | [3] 2.6% | [4] -52.1% | [5] 5.4% | [6] -17.3%

CCC1(N)C(=O)OCc2c1cc1n(c2=O)Cc2cc3ccccc3nc2-1 (stereo not drawn)
inactive: [1] 4.8% | [2] -17.5% | [3] -39.6% | [4] -7.75% | [5] -17.1% | [6] -12.3%

NC(c1ccccc1)C(Cl)c1ccccc1 (stereo not drawn)
inactive: [1] -6.9% | [2] -54.3% | [3] 3.15% | [4] -20.8% | [5] 14.9% | [6] -7.55%

Oc1ccccc1C=NCCN=Cc1ccccc1O.[Cu]
inactive: [1] 15.4% | [2] -25.9% | [3] -4.75% | [4] -36.4% | [5] 3.55% | [6] -7.7%

O=C1C(=C(O)c2ccccc2)C(=O)c2ccccc21
inactive: [1] -3% | [2] 1.65% | [3] 1.65% | [4] -0.25% | [5] -1.8% | [6] 12.3%

CC(C)CC(NC(=O)CF)C(=O)O (stereo not drawn)
inactive: [1] 3.45% | [2] 0.05% | [3] -4.7% | [4] 1.4% | [5] 4.05% | [6] -3.05%

Cc1ccc2c3c(c(=O)oc2c1)[C@H](C)C[C@@](C)(CO)O3
inactive: [1] -8.35% | [2] 1.9% | [3] 9.8% | [4] -5.4% | [5] 3.7% | [6] -7.35%

CCCN(CCC)CCc1ccc(OC2=CCN(C)CC2)cc1
inactive: [1] -22.6% | [2] -22.1% | [3] 8.85% | [4] 16.6% | [5] -15.8% | [6] -55%

CCCC(=O)OC1C(c2ccc(=O)oc2)C2(C)CCC3C(CCC4CC(OC(C)=O)CCC43C)C23OC13 (stereo not drawn)
inactive: [1] 1.55% | [2] -16.9% | [3] 1.5% | [4] 9.6% | [5] -5.95% | [6] 0.2%

Cc1ccc(P(=S)(c2ccccc2)c2ccccc2)c2ccccc12
inactive: [1] 9.9% | [2] 0.45% | [3] -1.5% | [4] 10.6% | [5] 20% | [6] -4.25%

OC(c1ccccc1)C(Cl)(Cl)Cl (stereo not drawn)
inactive: [1] 17.1% | [2] -10.8% | [3] 13.7% | [4] -42.1% | [5] -14.1% | [6] 3.55%

N/C(N=P(c1ccccc1)(c1ccccc1)c1ccccc1)=N\[N+](=O)[O-]
inactive: [1] 11.7% | [2] 15.8% | [3] 8.35% | [4] 4.65% | [5] 12.2% | [6] -16.1%

CO[C@H](C)[C@](O)(C(=O)OCC1=CCN2CC[C@@H](O)[C@H]12)C(C)C
inactive: [1] -11.4% | [2] -37.6% | [3] -8.8% | [4] 1.25% | [5] -23.8% | [6] -13.6%

CN1CN(c2ccccc2)C2(CCN(CCCN(C)c3ccc(F)cc3)CC2)C1=O
inactive: [1] 0.1% | [2] -0.4% | [3] 6.35% | [4] 5.85% | [5] 3.35% | [6] 17.3%

CN1C(=O)N(C)C(O)C(Cl)(Cl)C1=O (stereo not drawn)
inactive: [1] -4.75% | [2] 10.1% | [3] 13.6% | [4] 30.6% | [5] 26.1% | [6] 11.6%

C=Cn1nnnc1N
inactive: [1] -3% | [2] 2.05% | [3] -10.3% | [4] 8.6% | [5] 14.3% | [6] 4.5%

CN(C)[C@@H]1C(=O)C(C(N)=O)=C(O)[C@]2(O)C(=O)C3C(=O)c4c(O)ccc(Cl)c4[C@](C)(O)[C@H]3C[C@@H]12 (stereo partly drawn)
inactive: [1] -6.15% | [2] 7.5% | [3] 22.8% | [4] -2.35% | [5] 3.15% | [6] -2.9%

O=[N+]([O-])c1cc(S(=O)(=O)O)cc([N+](=O)[O-])c1Cl
inactive: [1] 8.35% | [2] 7% | [3] 2.85% | [4] 50.5% | [5] -17% | [6] 24.8%

N.N.N.N.N.O=[N+]([O-])[O-].[Co+3].[O-][Cl+3]([O-])([O-])[O-]
inactive: [1] -13.7% | [2] 4.6% | [3] -10.5% | [4] -3.15% | [5] -4.45% | [6] -7.75%

C=C(C)[C@]12CC(C)C34OC(/C=C\C=C\CCCCCCCCC)(O[C@@H]1[C@@H]3[C@@H]1O[C@]1(CO)[C@@H](O)[C@]1(O)C(=O)C(C)=C[C@@H]41)O2 (stereo partly drawn)
active: [1] 74.4% | [2] 70% | [3] 84.9% | [4] 73% | [5] 73.1%
inactive: [6] 64.2%

[Cl][Rh]([Cl])([Cl])[Cl].[NH-]CC[NH-]
inactive: [1] 17.2% | [2] 15% | [3] 15.7% | [4] -17.4% | [5] -9.95% | [6] 8.55%

O=C(O)c1cccc(Cl)c1
inactive: [1] 31.6% | [2] 6% | [3] 19.1% | [4] 10.9% | [5] 25.9% | [6] 8.2%

CCOC(=O)OC1(c2ccccc2)CCN(C)CC1
inactive: [1] -12.2% | [2] 5.75% | [3] -4.55% | [4] 34.3% | [5] 21.4% | [6] 21.4%

Nc1nc(=S)nc(N)[nH]1
inactive: [1] 21.6% | [2] 11.2% | [3] -7.9% | [4] -18.5% | [5] 14.6% | [6] -2.5%

CCCC(C)SP(=S)(SC(C)CCC)SC(C)CCC (stereo not drawn)
inactive: [1] 4.1% | [2] -11.3% | [3] -1.9% | [4] -43.3% | [5] 2.85% | [6] 19.6%
